Assay results taken from paper PMC7819943, “Rice protein-binding microarrays: a tool to detect cis-acting elements near promoter regions in rice”.
The full ranking holds about 35,000 sequences; the median of “fluorescence intensity (a.u.)” is about 10,000, and the highest 2% start at about 52,000. The full list was thinned out, with the highest values kept by preference.

The sequences below were run against T1, OsWOX13 (Oryza sativa, UniProt Q5QMM3 1-267) (assay: protein-binding microarray (RPBM); PBS, 2% BSA, 51.3 ng/ul salmon testes DNA, 50 uM zinc acetate, 200 nM TF, 25 C, 1 h; high values mean tight binding). Conditions: protein: recombinant; tags: N-terminal polyhistidine and DsRed monomer fusion (pET32a); label: CyDye5-dUTP incorporated in the synthesized complementary strand; 3' TTTTT single-stranded linker to array surface; dsDNA, one strand shown.
T1 sequence: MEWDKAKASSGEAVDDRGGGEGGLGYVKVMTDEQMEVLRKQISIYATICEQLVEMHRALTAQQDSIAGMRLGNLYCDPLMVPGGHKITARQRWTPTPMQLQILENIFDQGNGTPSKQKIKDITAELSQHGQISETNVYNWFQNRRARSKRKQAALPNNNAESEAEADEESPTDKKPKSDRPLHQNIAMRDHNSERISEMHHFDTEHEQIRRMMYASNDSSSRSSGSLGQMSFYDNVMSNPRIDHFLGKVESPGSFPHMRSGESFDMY
Outline: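 The binding signal for each feature is its fluorescence intensity in arbitrary units. An Axon 4000B scanner was used to read a custom Agilent array that had been made double-stranded with Cy5-dUTP primer extension, blocked with 2% BSA, incubated at 25 °C for 1 h with 200 nM protein in PBS, 2% BSA, salmon testes DNA and 50 µM zinc acetate, and washed. The protein was an N-terminal polyhistidine–DsRed transcription factor fusion from E. coli BL21-CodonPlus, purified on Ni–NTA.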
With “CGGTTAGATTACATTGGTACCTCATGATATCTCGTACCTCCGGAGTCACCTAGTGCAG” the binding signal was 4680 fluorescence intensity (a.u.).
“AATATAAATTTAGATTAGCAGTGGTAAGAAGAGGGACGTCCGGAGTCACCTAGTGCAG” was tested, and the binding signal was 22600 fluorescence intensity (a.u.).
For “CATTTGCTAATGATGGATTAATTAGGCTTAATAAATTTGTCGGAGTCACCTAGTGCAG”, the binding signal was 19900 fluorescence intensity (a.u.).
In the case of “GATTAATTAGGCTTCATAAATTCGTCTCGCAGTTTACAGGCGGAGTCACCTAGTGCAG”, the binding signal was 30800 fluorescence intensity (a.u.).
“GTATTAATTGGGGTGATTCATGACAACGATGAGATATTAACGGAGTCACCTAGTGCAG” was tested, and the binding signal was 32700 fluorescence intensity (a.u.).
“TTGCACTGATTTTGTAACTTAAGGGATACGTCGTATCCGGCGGAGTCACCTAGTGCAG” was tested, and the binding signal was 6500 fluorescence intensity (a.u.).
In the case of “GGTTTGATTGGTTGGAAACAGAGGGGTTCTACTGCTGCGACGGAGTCACCTAGTGCAG”, the binding signal was 55700 fluorescence intensity (a.u.).
In the case of “GTGACTGACTGATGATAAATTTGATAATACGCGTCGTTAGCGGAGTCACCTAGTGCAG”, the binding signal was 63100 fluorescence intensity (a.u.).
“CTTAATGTATGTTGATTTGTCATCACATGTATGATTAGGGCGGAGTCACCTAGTGCAG” was tested, and the binding signal was 56400 fluorescence intensity (a.u.).
For “GTATGATTATCTTTCTTCGAGTAATTAACACGAAACGATGCGGAGTCACCTAGTGCAG”, the binding signal was 40700 fluorescence intensity (a.u.).
For “GTTCGCGTGATTAATCAAAGCCTATTCCTTGTCACTATGACGGAGTCACCTAGTGCAG”, the binding signal was 12400 fluorescence intensity (a.u.).
With “TCCACCGCGACATGTGATTGGAGGTAAGAGCATGTGAACCCGGAGTCACCTAGTGCAG” the binding signal was 5650 fluorescence intensity (a.u.).
“GAATAGACCGAAATTAATTAAGGCAGTAATCACCCAGATGCGGAGTCACCTAGTGCAG” was tested, and the binding signal was 16100 fluorescence intensity (a.u.).
For “AGCCTAATTAATACATAATTAGCACATGTTTACTGTAGCACGGAGTCACCTAGTGCAG”, the binding signal was 55100 fluorescence intensity (a.u.).
With “AGATCTGATTGATATTGATCCATCGCCGATCGATTGATCACGGAGTCACCTAGTGCAG” the binding signal was 53800 fluorescence intensity (a.u.).
For “GATAAATTACGATAATACCCCTATACGAATTATTATCTCTCGGAGTCACCTAGTGCAG”, the binding signal was 12900 fluorescence intensity (a.u.).
With “CGTACAATATTAATTAAAGTGTTTAAGAAACAGAGACTAGCGGAGTCACCTAGTGCAG” the binding signal was 3740 fluorescence intensity (a.u.).
With “CTTATAATTGATTTATAGTCTGTCATTGTATCTGCTCTTACGGAGTCACCTAGTGCAG” the binding signal was 65100 fluorescence intensity (a.u.).
With “TGTGAATGTTGTGATTGAGGTGGTATCAGTATCATATCCGCGGAGTCACCTAGTGCAG” the binding signal was 27000 fluorescence intensity (a.u.).
For “TAGATAGATAGAATTGAATGGTGACCTCAGCTCCAGCTTCCGGAGTCACCTAGTGCAG”, the binding signal was 16200 fluorescence intensity (a.u.).
In the case of “TAATCTTGAATTATTGATTTATTTATGGCTTCAGCTTTCACGGAGTCACCTAGTGCAG”, the binding signal was 7480 fluorescence intensity (a.u.).
In the case of “GGTGAATTGAATGGTTGATTGCCTATCTCATCTTCCGCAGCGGAGTCACCTAGTGCAG”, the binding signal was 64100 fluorescence intensity (a.u.).
With “CTAATTAATCCGTTATTAGCACATATGTGTTACTGTAGCACGGAGTCACCTAGTGCAG” the binding signal was 12200 fluorescence intensity (a.u.).
For “ATACTGTCATCAATTGATTACTCTGACCGTCGATCACACACGGAGTCACCTAGTGCAG”, the binding signal was 34100 fluorescence intensity (a.u.).
In the case of “GAATACTGACAGTAAAGATGATTGCAGAATTAGCTCATAGCGGAGTCACCTAGTGCAG”, the binding signal was 19400 fluorescence intensity (a.u.).
“AGTGATTATAATATTGTTCACAAATTTACAAACCTCTCATCGGAGTCACCTAGTGCAG” was tested, and the binding signal was 36700 fluorescence intensity (a.u.).
In the case of “CGTAAACAAATAGGTCCAACATAATTTAACCTTCATAGAGCGGAGTCACCTAGTGCAG”, the binding signal was 5570 fluorescence intensity (a.u.).
In the case of “AGACGCATCTCCTCAATCATGCATCAACGTGCGTCATCTGCGGAGTCACCTAGTGCAG”, the binding signal was 3790 fluorescence intensity (a.u.).
With “GTTGCATATCAATCATCAAGAATCTCTTCAGAAAGAGGAGCGGAGTCACCTAGTGCAG” the binding signal was 14000 fluorescence intensity (a.u.).
In the case of “GTTAAATTTAAACTTGTATATTTGTGAAGTGATACATCACCGGAGTCACCTAGTGCAG”, the binding signal was 17300 fluorescence intensity (a.u.).
With “ACACAACTTGTTAATTTGACCTGTAGCCCCATCATGTACACGGAGTCACCTAGTGCAG” the binding signal was 3150 fluorescence intensity (a.u.).
“ATTCATGAATATATGAAACCTGATTGCAAATGTGCAAATCCGGAGTCACCTAGTGCAG” was tested, and the binding signal was 4970 fluorescence intensity (a.u.).
“ATATTGATTGCATAAAGAAAGTTCGGTCCTGTTCACTTTGCGGAGTCACCTAGTGCAG” was tested, and the binding signal was 39900 fluorescence intensity (a.u.).
With “TGCCTAATTGTTGCCATTGATTTGTTAGCCACACCTTTGGCGGAGTCACCTAGTGCAG” the binding signal was 40300 fluorescence intensity (a.u.).
With “TTTGATTGATGGCCATAAGTTGCCACACTTTGCCACACTTCGGAGTCACCTAGTGCAG” the binding signal was 53800 fluorescence intensity (a.u.).
For “TTGTAATTGATTGTGGCCCATCAACTATTGCCATCACTGGCGGAGTCACCTAGTGCAG”, the binding signal was 64900 fluorescence intensity (a.u.).
“TGTTAGACTATGCCATCAATTGTAATTGTTGGTTCTGATGCGGAGTCACCTAGTGCAG” was tested, and the binding signal was 4250 fluorescence intensity (a.u.).
In the case of “GCAAAATTGGTTTCATCAACTATTGAGTGGGTGTGCACTGCGGAGTCACCTAGTGCAG”, the binding signal was 9640 fluorescence intensity (a.u.).
For “TCAAATAATTAGAAGGGGTGAGACTTCGAATCCAAGTCGTCGGAGTCACCTAGTGCAG”, the binding signal was 14400 fluorescence intensity (a.u.).
With “TAATTATTGAACACACTAATTAAGTATTACGATGCACCTCCGGAGTCACCTAGTGCAG” the binding signal was 6340 fluorescence intensity (a.u.).
With “AGAGGATTGATGAATGCAGCTGCAAGCACAGCACGCAGTACGGAGTCACCTAGTGCAG” the binding signal was 13600 fluorescence intensity (a.u.).
For “AACAATTGACAAACTGATTCTGCTCGCCTCTGTCCCCTTTCGGAGTCACCTAGTGCAG”, the binding signal was 46800 fluorescence intensity (a.u.).
